Screening data as filed in PubChem BioAssay.
DT40 TDP1 no CPT: qHTS for Inhibitors of human tyrosyl-DNA phosphodiesterase 1 (TDP1): qHTS in cells in absence of CPT | DT40 Tdp1-/- hTDP1 cells, no CPT, ATP luminescence, 48 h | Potency, µM (doses to about 46.2 µM), most hits filed as inhibitors | 420,000 compounds, 15% hits | AID 686978, 2013; also: nearly all actives have a fitted effect of over 55% in size
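Chicken DT40 Tdp1-/- cells complemented with human TDP1, screened without camptothecin (DMSO vehicle only), 400 cells/well. Compounds pin-transferred, cells incubated at 37 °C for at least 48 hr. Growth read as ATP-dependent luminescence (CellTiter-Glo, 30 min at RT).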
HT1080 IDH1KD tx: qHTS for induction of synthetic lethality in tumor cells producing 2HG: qHTS for the HT-1080-IDH1KD cell line | 360,000 compounds, 2% hits | HT-1080 IDH1 knockdown viability, ATP luminescence, 48 h | Potency, µM (highest dose often 46.1 µM), hits mostly cytotoxic
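After a 2 h attachment period, IDH1KD HT-1080 cells took pin-transferred compound for 48 h at 37 °C; ATP-based luminescence after 10 min room-temperature reagent incubation reported viability.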
HT1080-NT tox: qHTS for induction of synthetic lethality in tumor cells producing 2HG: qHTS for the HT-1080-NT fibrosarcoma cell line; HT-1080-NT fibrosarcoma viability, CellTiter-Glo ATP luminescence, 48 h; Potency, µM (series often up to 46.1 µM), usual class: cytotoxic; 360,000 compounds, 1.6% hits;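 also: NT is the 2HG producing partner of a matched IDH1 knockdown line; nearly all actives have a fitted effect of over 55% in size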
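Viability of the 2HG-overproducing fibrosarcoma line after 48 hours of compound exposure at 37 degrees C was determined by luminescence with CellTiter-Glo, and concentration-effect curves were then fitted and categorized.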
DT40 TDP1 CPT: qHTS for Inhibitors of human tyrosyl-DNA phosphodiesterase 1 (TDP1): qHTS in cells in presence of CPT. chicken DT40 Tdp1-/-;hTDP1 cells + 20 nM CPT, ATP luminescence, 48 h. Potency, µM (series often up to 46.2 µM), usual class: inhibitors. 420,000 compounds, 12% hits. AID 686979, 2013; also: nearly all actives have a fitted effect of over 55% in size
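Cell growth measured by CellTiter-Glo luminescence after a minimum 48 h, 37 C compound exposure with 20 nM CPT in Tdp1-knockout DT40 cells stably expressing hTDP1, seeded 400/well; qHTS titration format.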
IL-1B inflam inh: qHTS for Inhibitors of Inflammasome Signaling: IL-1-beta AlphaLISA Primary Screen; THP-1 LPS/ATP IL-1B secretion, AlphaLISA, 16 h; hits give low values; activity change, % at 57.5 µM; 360,000 compounds, 4.7% hits; in the data active = activity change below about -50%; inconclusive = mostly about -30% to -49%
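Secreted IL-1B measured by AlphaLISA bead assay after 16 h compound exposure of THP-1 cells; compounds (final up to 57.5 uM) added 1 h before LPS (250 ng/mL) and ATP (1.25 mM) stimulation; lower signal means less secretion.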
uPA surface inh: qHTS for Inhibitors of Cell Surface uPA Generation; cell surface uPA generation assay, qHTS; Potency, µM (titrated, usually from 38.3 µM), most hits filed as inhibitors; 330,000 compounds, 0.31% hits; active = well fitted inhibition curve with a large enough effect; inconclusive = small, poorly fitted or top-dose-only effect; inactive = no such curve, though single readings can be large or run the other way; tested in mouse RAW 264.7 cells; also: nearly all actives have a fitted effect of over 55% in size
Numbers stand for hits; 0 = inactive; ? = inconclusive; - = no result shown; ! = a repeat was not active; [ ] = dose if it differs, or a comment. The list is not random: actives were taken first. Their share in the collection is about 19%. Unless noted, calls follow the shape of the dose curve; as a rule, active = well fitted curve in the direction sought with a large enough effect; inconclusive = small, poorly fitted or top-dose-only effect, or another doubt; inactive = no such curve, though single readings can be large; an effect the other way counts as inactive or inconclusive.

SMILES	DT40 TDP1 no CPT	HT1080 IDH1KD tx	HT1080-NT tox	DT40 TDP1 CPT	IL-1B inflam inh	uPA surface inh
COc1cc(NC(=O)C2CCC(CNS(=O)(=O)c3csc(C(N)=O)c3)CC2)cc(OC)c1 (stereo not given)	?	0	0	0	0	0
Cc1cc(C)c(Cn2c3ccccc3c3cnn(CC(=O)N4CCCCCC4)c(=O)c32)c(C)c1	23µM	-	-	23µM	-	-
O=C(NCCCc1ccccc1)C1CC1	0	0	0	0	-	0
COc1cc(S(=O)(=O)NCCOC23CC4CC(CC(C4)C2)C3)c(OC)cc1Cl	10µM	0	0	15µM	-55	0
C/C(=N\Nc1ccccn1)c1ccc(C(C)C)cc1	?	0	0	?	0	0
NC(=NCCc1c[nH]c2ccccc12)NS(=O)(=O)c1ccc2ccccc2c1	5.17µM	0	0	4.61µM	?	0
Cc1ccccc1N=Cc1cccc(O)c1O	10µM	15µM	0	?	0	0
Cn1nc(-c2ccccc2)c(-c2nc(-c3cccc(Cl)c3)no2)c1Cl	?	0	0	?	0	0
CCOc1ccc(/C=C/c2nc(C#N)c(N3CCN(CC)CC3)o2)cc1	5.8µM	-	-	6.51µM	-	-
CCCCC1=CC2=CC(=O)C(C)(OC(=O)CC)C(=O)C2=CN1CCc1ccc(Br)cc1 (stereo not given)	?	0	0	?	0	0
Cc1cc(C(=O)Cn2ncc(Cl)c(Cl)c2=O)c(C)n1CC(F)(F)F	3.66µM	5.8µM	8.2µM	4.61µM	-99.0	0
COCc1nc2ccccc2n1Cc1ccc(C(C)(C)C)cc1	26µM	-	-	21µM	-	-
NC(=O)Nc1cccc2ccccc12	0	0	0	0	0	0
COCCCNC1=C(C#N)C(=O)NC(c2cccs2)S1 (stereo not given)	0	0	0	0	0	-
Cc1c(CN2CCC(C(=O)Nc3ccc(Oc4ccccc4)nc3)CC2)cnn1C	0	0	0	0	0	0
O=S(=O)(c1cccc(Cl)c1)N1CCN(c2nc(-c3cccs3)nc3ccccc23)CC1	?	0	?	?	-	-
COc1ccc(CNC(=O)Cc2nn(C)c(=O)c3ccccc23)cc1	7.3µM	0	0	10µM	0	0
CC1CCCN(S(=O)(=O)c2ccc(NC(=O)c3nc(SC(C)C)ncc3Cl)cc2)C1 (stereo not given)	13µM	-	-	8.2µM	-	-
COCCCn1c(=O)c2sccc2n(Cc2cc(C(=O)OC)ccc2OC)c1=O	0	0	0	0	0	0
O=C(/C=C/Nc1cccc(C(F)(F)F)c1)c1ccc(Oc2ncccn2)cc1	23µM	0	0	?	0	0
COC(=O)c1ccc(-c2n[nH]c(=O)c3ccccc23)cc1	0	0	0	0	0	0
S=C(Nc1ccc(Cl)cc1)NC1CCN(Cc2ccccc2)CC1	9.2µM	0	0	21µM	-94	0
CCc1cccc(NC(=O)CN2Cc3ccccc3C2=O)c1	?	-	-	0	-	-
CC[C@@H](NC(=O)[C@H](Cc1ccccc1)NC(=O)CC[C@H]1O[C@@H](n2ccc(=O)[nH]c2=O)[C@H](O)[C@@H]1O)c1ccccc1	0	0	0	0	0	-
Cc1cnc(-n2ncc(C(=O)NCCc3cccnc3)c2C)nc1-c1cccs1	20.6µM	-	-	0[9.04 µM]	-	-
SMILES	DT40 TDP1 no CPT	HT1080 IDH1KD tx	HT1080-NT tox	DT40 TDP1 CPT	IL-1B inflam inh	uPA surface inh
CCS(=O)(=O)Nc1ccc(C2=NN(C(=O)c3ccco3)C(c3cccs3)C2)cc1 (stereo not given)	?	0	0	?	0	0
O=C1c2[nH]nc(-c3ccc(Br)cc3)c2C(c2cccc(O)c2)N1c1ccc(Cl)cc1 (stereo not given)	23µM	-	-	?	-	-
COc1ccc(Cl)cc1NCc1nnc2n1CCCCC2	0	-	-	0	-	-
CCOc1ccccc1NC(=O)Cn1c(=O)n(Cc2ccccc2)c(=O)c2cccnc21	0	-	-	0	-	-
CC(C)(C)c1ccc(C(=O)N2CC(=O)Nc3ccc(F)cc3C2c2ccc(F)cc2)cc1 (stereo not given)	18µM	-	-	26µM	-	-
COc1cc(NC(C)CCCN)c2ncccc2c1 (stereo not given)	7.18µM!	?	16.4µM	?	0	0
N=c1n(Cc2ccc(Cl)cc2)c2ccccc2n1CC(O)COc1ccccc1 (stereo not given)	8.2µM	14.6µM	20.6µM	?	-97.5	0
CN(C)S(=O)(=O)Oc1ccc(C(=O)Nc2cccc(C(F)(F)F)c2)cc1	15µM	?	0	23µM	?	?
C=CCN(c1ccccc1)S(=O)(=O)c1cccc(C(=O)N(CC)CC(=O)Nc2c(F)cccc2F)c1	15µM	0	0	23µM	0	0
COc1ccccc1CNC(=O)c1cccnc1	0	0	0	0	0	0
COc1ccc2nc(SCC(=O)NCc3ccc(F)cc3)[nH]c2c1	?	0	0	?	0	0
COCCNc1nc(-c2cc3ccccc3o2)cs1	0	0	0	0	-53.1	0
Cc1ccccc1-n1c(SCC(=O)NC2CC2)nc2ccccc2c1=O	16.4µM	0	0	?	0	-
CC(C)C(N)c1csc(NC(=O)Nc2ccc(OC(F)(F)F)cc2)n1 (stereo not given)	23µM	21µM	8.2µM	?	-70	-
CCc1ccc2ncc(C(=O)c3ccc(C)c(C)c3)c(N3CCC(C(N)=O)CC3)c2c1	21µM	-	-	23µM	-	-
CN(C)CCNC(=O)c1cccc(NS(=O)(=O)c2ccc(Cl)c(Cl)c2)c1	0	0	0	0	?	0
COc1ccc(NC(=O)COCc2cc(-c3ccco3)on2)cc1Cl	0	-	-	?	-	-
COc1ccc2cc(/C=C3\SC(=S)NC3=O)c(N3CCOCC3)nc2c1	11.6µM	?	0	?	-68.9	0
Cc1cccc2cc(/C=N/NC(=O)[C@H]3C[C@@H]3c3ccccc3)c(Cl)nc12	0	0	0	0	0	0
Cc1cc2cc(CN(Cc3nnnn3C3CCCCC3)CC3CCCO3)c(=O)[nH]c2cc1C (stereo not given)	?	0	0	?	-66	0
CCCCN1CC(N2CCN(CCN(C)C)CC2)CS1(=O)=O (stereo not given)	0	0	0	0	0	-
CCOC(=O)c1ccc(CN(Cc2ccc(F)cc2)S(=O)(=O)c2cc(C(=O)Nc3cccc(C(F)(F)F)c3)ccc2F)cc1	23µM	-	-	13µM	-	-
Cc1nc2ccc(NC(=O)c3cc(S(=O)(=O)N4CCOCC4)ccc3C)cc2s1	23µM	0	0	?	0	0
O=C(O)CSc1cccc2cccnc12	0	0	0	?	0	0
CN(C)c1nc(Cl)nc(N(C#N)CCOc2ccccc2)n1	0	0	0	0	-85.7	0
C[C@H](CO)N1C[C@H](C)[C@@H](CN(C)C(=O)CC2CC2)Oc2cc(Br)ccc2S1(=O)=O	20.6µM	0	0	?	0	-
